PubChem BioAssay (NCI)
Compounds without any hit were thinned out: in the full panel of roughly 83,000, 20% have a hit.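 Compound tested at a single concentration for 48 hours in 96-well plates; a percent growth value below 10 was scored as active.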 Values without a mark were called inactive. The source made the active and inactive calls.

Columns and labels:
Test in all cases: NCI-60 one-dose screen, 48 h (100 = growth as untreated, 0 = no growth, -100 = all killed)
Conditions in all cases: 10 µM unless noted
[1] = system: DU-145 prostate
[2] = system: K-562 leukemia
[3] = system: MALME-3M melanoma
[4] = system: MDA-MB-231 breast
[5] = system: RXF 393 renal
[6] = system: SF-268 CNS
[7] = system: SF-295 CNS
[8] = system: SF-539 CNS
[9] = system: UACC-257 melanoma
[10] = system: M14 melanoma
[11] = system: HCT-15 colon
[12] = system: HT29 colon
[13] = system: SNB-75 CNS
[14] = system: SNB-19 CNS
[15] = system: U251 CNS
[16] = system: PC-3 prostate
[17] = system: SK-MEL-5 melanoma
[18] = system: UACC-62 melanoma
[19] = system: LOX IMVI melanoma
[20] = system: SK-MEL-28 melanoma

SMILES | growth [1] | growth [2] | growth [3] | growth [4] | growth [5] | growth [6] | growth [7] | growth [8] | growth [9] | growth [10] | growth [11] | growth [12] | growth [13] | growth [14] | growth [15] | growth [16] | growth [17] | growth [18] | growth [19] | growth [20]
CC(=O)c1c(C)nc(SCC(=O)Nc2cccc(O)c2)n1-c1ccc(Cl)cc1 | 103% | 105% | 90.8% | 82.1% | 92% | 96.2% | 97.4% | 105% | 101% | 94.4% | 95% | 102% | 62.8% | 92% | 91.9% | 89.6% | 93.2% | 75.3% | 104% | 106%
COc1ccc(/C=C(\C#N)n2nnc3cc(Cl)ccc32)cc1 | -14.9% (active) | 8.41% (active) | 34.6% | -56.3% (active) | -55.2% (active) | 27.6% | -20.9% (active) | -60.5% (active) | 53% | -19.1% (active) | 0.0447% (active) | 2.07% (active) | -47.6% (active) | 9.63% (active) | 5.37% (active) | 18.8% | -17.5% (active) | 9.49% (active) | -45.7% (active) | 31.3%
N#CSCC1CC(O)(c2ccccc2)CC(c2ccc(F)cc2)O1 (stereo not given) | -27.8% (active) | 20.7% | 29.1% | -1.42% (active) | -35.3% (active) | -26.3% (active) | -17.2% (active) | 21% | 69.1% | -35.6% (active) | 16.5% | -0.0912% (active) | -25.8% (active) | 31.9% | -51.2% (active) | 25.8% | 22.1% | 11.4% | -46.8% (active) | 43.9%
CN(C)c1ccc(C(=O)OCCCCCCl)cc1 | 96.4% | 106% | 89% | 87.4% | 102% | 94% | 98.9% | 96.1% | 109% | 95.3% | 100% | 99.1% | 78.4% | 95.6% | 99.7% | 87.1% | 98.5% | 94.5% | 102% | 103%
COC1=CC(c2ccc[nH]2)=N/C1=C\c1[nH]c(C)c(C(=O)OC(C)C)c1C | 10.5% | 2.07% (active) | -74.3% (active) | -67% (active) | -17.7% (active) | 6.34% (active) | -76% (active) | -58.6% (active) | -37.7% (active) | -67.5% (active) | -30.1% (active) | -11.6% (active) | -15.7% (active) | 21.1% | -26.7% (active) | 8.84% (active) | -99.5% (active) | -62.9% (active) | -92.4% (active) | -54.5% (active)
N#Cc1ccc(O)c(C2=NCC(c3cccc(Oc4ccccc4)c3)O2)c1 (stereo not given) | 39.4% | 7.33% (active) | 37.3% | 24.6% | 61.8% | 23.1% | 30.9% | 23.6% | 6.96% (active) | -4.77% (active) | 26.8% | 13.8% | 51.7% | 22.3% | 3.98% (active) | 31.4% | 32.7% | -1.59% (active) | 23% | 37.5%
N#CC1=C(N)Oc2c(sc3c(Br)cccc23)C1c1ccc(Cl)cc1 (stereo not given) | 20% | 7.37% (active) | 50.4% | 9.21% (active) | -18% (active) | 20.2% | 6.9% (active) | -38.2% (active) | 64% | 1.7% (active) | 8.47% (active) | -14.2% (active) | 4.29% (active) | 37% | 7.28% (active) | 17.3% | 17.3% | 10.3% | 23.3% | 44.8%
CCCCCCCCCCCCCCCCCCOc1ccccc1CC(=O)OCC[N+](C)(C)C | 36.1% | 18.6% | 26.9% | -2.29% (active) | -54% (active) | 15% | 45.8% | 21.3% | 22.3% | 6.22% (active) | 57.5% | 8.73% (active) | -16.4% (active) | 29.9% | -76.6% (active) | 5.84% (active) | 25.3% | 18.6% | 29.3% | 64.8%
O=C(CN1CCCCC1)Nc1nc(-c2cc3ccccc3oc2=O)cs1 | 106% | 90.9% | 103% | 103% | 100% | 94.1% | 102% | 103% | 102% | 107% | 102% | 100% | 82.4% | 100% | 97.4% | 97.8% | 96% | 91.7% | 101% | 102%
Nc1n[nH]c2cccc(C#Cc3cccc(NC(=O)c4cc(F)cc(C(F)(F)F)c4)c3)c12 | 97.9% | 9.27% (active) | 53% | 48.1% | 62.8% | 73.6% | 81.3% | 44% | 88.5% | 41.9% | 74.4% | 48.3% | 98.6% | 104% | 93.7% | 64.1% | 71.7% | 48.1% | 37% | 66.8%
NC(N)=NCCCCCNc1noc(Cc2c[nH]c3cc(Br)ccc23)n1 | 92.8% | 86.4% | 47.8% | 69.4% | 78.3% | 33.3% | 80.2% | 71.8% | 65.7% | 73.6% | 102% | 73.7% | 37.6% | 37.5% | 21.6% | 31.8% | 68.1% | 56.1% | 70.5% | 86.9%
CCCCNCCCCCNc1cc(OC)cc2cccnc12 | 120% | 76.8% | 80.8% | 87.3% | 87.7% | 95% | 96.1% | 92.8% | 93.1% | 97.1% | 88.2% | 96% | 74.1% | 95.5% | 91.8% | 77.8% | 94.3% | 83.2% | 105% | 98.8%
COc1ccc(-c2nn(-c3cccc(Cl)c3)cc2-c2cc(-c3ccc(Br)cc3)nc(N)n2)cc1 | 107% | 94.2% | 102% | 81.9% | 111% | 101% | 99.1% | 103% | 104% | 92.8% | 81.4% | 86% | 96.9% | 95.2% | 97.5% | 80% | 94.6% | 85% | 98.7% | 103%
O=C(CSc1oc(-c2ccccc2)nc1S(=O)(=O)c1ccccc1)Nc1ccc(F)cc1 | 110% | 75.4% | 56.4% | 75.6% | 90.5% | 85.7% | 73.4% | 65.6% | 92.5% | 90.2% | 73.7% | 91.7% | 87.8% | 93.5% | 93.8% | 52.7% | 78.8% | 66.4% | 94% | 98.4%
Cc1[nH]c(C(=O)Nc2ccc(C(=O)N3CCN(c4cc5c(cc4F)c(=O)c(C(=O)O)cn5C4CC4)CC3)cc2OC(C)C)c(Cl)c1Cl | 87.2% | 56.4% | 89% | 80.3% | 82.4% | 78.1% | 81.4% | 75.3% | 82.5% | 73.2% | 18.1% | 37.3% | 67.8% | 89.8% | 36.4% | 59.1% | 75.3% | 81.8% | 21.6% | 86.6%
